The source made the active and inactive calls. Unless noted, no rule for the calls is given here.
Columns and labels:
[1] = compounds binding Alexa647 anti-His antibody – biochemical, small-molecule microarray, 635 nm fluorescence, artefact control for SMM control protein annotation, primary screen (AID 1128); details: higher = more signal;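 also: score merges feature fluorescence with signal-to-noise for each printed compound spot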
[2] = test system: Human papillomavirus type 1a E7 protein (residues 1-88); test: HPV1a E7 small-molecule binders, primary screen, biochemical, small-molecule microarray, residues 1-88, 635 nm (AID 1129); details: small-molecule microarray binding, fluorescence 635 nm; higher = more signal
[3] = biological target: Focal adhesion kinase 1 (Homo sapiens) (UniProt Q05397); test: PTK2 protein binding on printed compound slides – biochemical, small-molecule microarray, 635/667 nm fluorescence, BSA, DTT, primary screen (AID 1130); details: 635 nm fluorescence, higher = more signal;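 also: composite of spot emission at 667 nm and signal to noise over triplicate slides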
Sequence of Focal adhesion kinase 1 (Homo sapiens) (Q05397 whole entry, looked up): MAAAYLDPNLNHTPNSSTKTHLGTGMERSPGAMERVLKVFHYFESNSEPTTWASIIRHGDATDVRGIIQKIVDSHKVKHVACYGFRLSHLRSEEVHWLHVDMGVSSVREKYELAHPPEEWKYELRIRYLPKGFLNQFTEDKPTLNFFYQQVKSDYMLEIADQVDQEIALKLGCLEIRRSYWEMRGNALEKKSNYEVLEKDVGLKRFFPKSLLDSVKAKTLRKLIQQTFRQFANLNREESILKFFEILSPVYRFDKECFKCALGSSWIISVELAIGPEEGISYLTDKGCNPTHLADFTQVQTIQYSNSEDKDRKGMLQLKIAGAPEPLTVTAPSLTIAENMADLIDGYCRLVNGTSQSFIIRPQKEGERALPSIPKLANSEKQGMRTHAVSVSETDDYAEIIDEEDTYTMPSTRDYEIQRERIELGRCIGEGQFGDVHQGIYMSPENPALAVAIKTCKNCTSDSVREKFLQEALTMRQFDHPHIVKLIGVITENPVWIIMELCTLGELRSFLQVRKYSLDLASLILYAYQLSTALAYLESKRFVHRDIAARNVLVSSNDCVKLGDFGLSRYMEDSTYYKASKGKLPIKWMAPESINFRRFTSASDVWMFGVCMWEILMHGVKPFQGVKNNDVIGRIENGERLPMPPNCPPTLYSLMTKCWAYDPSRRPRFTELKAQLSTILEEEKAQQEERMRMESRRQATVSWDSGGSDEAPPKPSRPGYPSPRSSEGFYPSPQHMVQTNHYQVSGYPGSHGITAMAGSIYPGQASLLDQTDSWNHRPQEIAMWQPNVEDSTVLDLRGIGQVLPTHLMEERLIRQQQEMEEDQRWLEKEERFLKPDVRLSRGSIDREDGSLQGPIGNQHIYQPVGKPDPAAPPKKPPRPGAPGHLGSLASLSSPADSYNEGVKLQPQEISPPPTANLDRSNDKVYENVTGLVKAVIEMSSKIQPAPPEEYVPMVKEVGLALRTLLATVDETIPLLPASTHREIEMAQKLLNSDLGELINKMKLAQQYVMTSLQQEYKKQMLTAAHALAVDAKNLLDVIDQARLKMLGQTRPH

[4] = test system: Fibrinogen (Alexa647-labelled); test: Alexa647-fibrinogen binding to printed small molecules – biochemical, small-molecule microarray, 635/667 nm fluorescence, artefact control for SMM control-protein annotation, profiling panel (AID 1131); details: fibrinogen-A647 binding fluorescence, higher = more signal;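 also: z-score merges 667 nm fluorescence with per-spot signal-to-noise over triplicate slides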
[5] = biological target: Follistatin (Homo sapiens) (UniProt P19883); test: FST protein binding to printed compounds – biochemical, small-molecule microarray, 635/667 nm fluorescence, primary screen (AID 1132); details: 635 nm fluorescence, higher = more signal
Sequence of Follistatin (Homo sapiens) (P19883 whole entry, looked up): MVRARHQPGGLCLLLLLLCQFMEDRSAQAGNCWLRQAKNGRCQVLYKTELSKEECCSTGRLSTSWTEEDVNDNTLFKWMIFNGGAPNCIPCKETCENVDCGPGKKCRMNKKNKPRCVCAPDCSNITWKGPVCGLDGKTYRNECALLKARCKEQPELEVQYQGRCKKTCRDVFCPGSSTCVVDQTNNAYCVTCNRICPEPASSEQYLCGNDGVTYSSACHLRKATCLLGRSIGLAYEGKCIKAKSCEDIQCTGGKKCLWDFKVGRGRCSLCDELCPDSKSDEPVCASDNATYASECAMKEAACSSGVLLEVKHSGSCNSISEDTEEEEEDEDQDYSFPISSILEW

[6] = biological target: Fibroblast growth factor 2 (Homo sapiens) (UniProt P09038); test: basic fibroblast growth factor binding to printed compounds – biochemical, small-molecule microarray, 635/667 nm fluorescence, primary screen (AID 1133); details: FGF2, fluorescence 635/667, higher = more signal
Sequence of Fibroblast growth factor 2 (Homo sapiens) (P09038 whole entry, looked up): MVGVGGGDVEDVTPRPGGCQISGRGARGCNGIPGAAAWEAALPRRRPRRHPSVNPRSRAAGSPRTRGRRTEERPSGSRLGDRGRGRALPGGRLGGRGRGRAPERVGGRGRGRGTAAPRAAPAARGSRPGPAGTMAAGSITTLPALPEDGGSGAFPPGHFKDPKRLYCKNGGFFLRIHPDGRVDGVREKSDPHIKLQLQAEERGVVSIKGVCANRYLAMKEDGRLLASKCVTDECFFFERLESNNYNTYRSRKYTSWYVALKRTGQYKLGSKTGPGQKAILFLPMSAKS

[7] = JC-1 mitochondrial potential readout, lung cancer cells – cell-based, A549, JC-1 fluorescence, basal, 24 h, 100 nL, profiling panel (AID 1138); details: higher = more signal;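 also: A549 lung adenocarcinoma cells under basal conditions with no added stimulus; test concentration not given here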
Lefty1 = Lefty1 protein binding to printed compounds – biochemical, small-molecule microarray, 635/667 nm fluorescence, primary screen (AID 1139); details: fluorescence 635/667, higher = more signal
[8] = test system: wheat germ agglutinin (Triticum aestivum), Alexa647-labelled; test: Alexa647-WGA lectin binding to printed small molecules – biochemical, small-molecule microarray, 635/667 nm fluorescence, artefact control for SMM control-protein annotation, profiling panel (AID 1140); details: WGA-A647 binding, 635 nm fluorescence, higher = more signal;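 also: score merges 667 nm feature emission with signal to noise over triplicate slides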
[9] = biological target: Luciferin 4-monooxygenase (Photinus pyralis) (UniProt P08659); test: inhibition of purified Photinus pyralis luciferase – biochemical, luminescence, purified enzyme, 2006 set, primary screen (AID 1141); details: purified firefly luciferase, SteadyGlo luminescence, 30 min; higher = more signal, called active from +8 up or from −8 down;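 also: cell-free assay with purified firefly luciferase at 100 ng per well in PBS; test concentration not given here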
Sequence of Luciferin 4-monooxygenase (Photinus pyralis) (P08659 whole entry, looked up): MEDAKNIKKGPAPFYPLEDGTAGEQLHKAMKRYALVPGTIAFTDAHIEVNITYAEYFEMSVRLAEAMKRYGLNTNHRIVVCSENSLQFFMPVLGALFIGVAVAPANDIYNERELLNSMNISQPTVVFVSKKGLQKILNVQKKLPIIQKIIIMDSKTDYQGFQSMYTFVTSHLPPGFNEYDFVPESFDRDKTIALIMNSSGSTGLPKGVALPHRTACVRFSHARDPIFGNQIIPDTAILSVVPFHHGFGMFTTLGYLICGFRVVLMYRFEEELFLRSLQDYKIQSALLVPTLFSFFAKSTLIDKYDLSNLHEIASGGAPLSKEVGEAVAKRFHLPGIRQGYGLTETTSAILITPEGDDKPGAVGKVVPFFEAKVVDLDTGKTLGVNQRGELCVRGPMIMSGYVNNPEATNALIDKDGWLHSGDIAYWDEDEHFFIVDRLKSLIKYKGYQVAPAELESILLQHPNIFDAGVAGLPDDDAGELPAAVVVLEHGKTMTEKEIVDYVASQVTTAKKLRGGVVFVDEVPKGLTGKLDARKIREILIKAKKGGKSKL

[10] = test system: Wnt5a (protein binding on small-molecule microarray); test: small molecules binding Wnt5a protein – biophysical, small-molecule microarray, 635/667 nm fluorescence, primary screen (AID 1142); details: 635 nm fluorescence, higher = more signal;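 also: fluorescence read at 667 nm with signal to noise per printed feature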
[11] = ATP-based viability of Huh7 replicon cells – cell-based, CellTiter-Glo luminescence, basal, 48 h, cytotoxicity control for HCV replication inhibitor project, primary screen (AID 1143); details: higher = more signal, called active from +8 up or from −8 down;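 also: Huh7 hepatoma cells carrying a hepatitis C replication reporter with no stimulus; test concentration not given here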
[12] = Pseudomonas biofilm growth suppression – PAO1 strain, BacTiter-Glo luminescence, LB-PBS, primary screen (AID 1144); details: P. aeruginosa PAO1 biofilm, 12 h, higher = more signal
[13] = basal CRE-LacZ reporter activity in PC12 – cell-based, unstimulated, primary screen (AID 1145); details: no forskolin, luminescence, 4.5 h, higher = more signal, called active from +8 up or from −8 down
[14] = forskolin-driven CRE-LacZ activity in PC12 – cell-based, CRE-LacZ reporter, forskolin-stimulated, primary screen (AID 1146); details: luminescence, 4.5 h, higher = more signal, called active from +8 up or from −8 down;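 also: PC12 cells with 6xCRE LacZ reporter stimulated by forskolin 10 µM; beta-galactosidase reporter signal reflecting CREB driven transcription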
[15] = biological target: Streptavidin (Streptomyces avidinii) (UniProt P22629); test: compounds binding control protein streptavidin – biophysical, small-molecule microarray, 635/667 nm fluorescence, artefact control for SMM compound annotation, primary screen (AID 1147); details: higher = more signal;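 also: signal reflects streptavidin binding to arrayed compounds as a control protein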
Sequence of Streptavidin (Streptomyces avidinii) (P22629 whole entry, looked up): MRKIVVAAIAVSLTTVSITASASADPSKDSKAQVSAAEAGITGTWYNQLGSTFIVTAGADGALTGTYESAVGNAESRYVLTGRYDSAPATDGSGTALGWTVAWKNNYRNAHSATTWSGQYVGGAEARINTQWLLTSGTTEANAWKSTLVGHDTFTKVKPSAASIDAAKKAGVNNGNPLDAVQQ

[16] = probe aInhba binding on compound microarray – biochemical, small-molecule microarray, 635/667 nm fluorescence, primary screen (AID 1148); details: higher = more signal;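 also: score merges 667nm spot fluorescence with signal-to-noise for antibody binding to printed compounds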
Torsin-1A (Homo sapiens) [17] = biological target: Torsin-1A (Homo sapiens) (UniProt O14656); test: TOR1A wild-type binding on microarray – cell lysate, small-molecule microarray, lysate, 635/667 nm, primary screen (AID 1149); details: COS7 hTOR1A-WT lysate, 635 nm fluorescence, higher = more signal
Sequence of Torsin-1A (Homo sapiens) (O14656 whole entry, looked up): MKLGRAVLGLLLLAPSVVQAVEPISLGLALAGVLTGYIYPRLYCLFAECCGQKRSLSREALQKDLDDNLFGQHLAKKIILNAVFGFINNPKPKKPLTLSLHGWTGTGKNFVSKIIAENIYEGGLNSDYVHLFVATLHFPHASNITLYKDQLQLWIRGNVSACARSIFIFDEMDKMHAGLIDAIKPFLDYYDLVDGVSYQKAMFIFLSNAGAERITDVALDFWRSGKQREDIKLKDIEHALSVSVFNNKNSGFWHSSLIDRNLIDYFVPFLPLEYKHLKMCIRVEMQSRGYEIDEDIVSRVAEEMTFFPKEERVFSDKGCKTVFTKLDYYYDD

Torsin-1A (Homo sapiens) [18] = biological target: Torsin-1A (Homo sapiens) (UniProt O14656); test: torsin A mutant lysate binding on microarrays – cell lysate, small-molecule microarray, COS7 lysate, 635/667 nm fluorescence, primary screen (AID 1150); details: COS7 hTOR1A mutant lysate, 635 nm fluorescence, higher = more signal;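 also: score pools 667 nm emission and signal to noise measuring lysate protein binding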
[19] = test system: Sonic hedgehog protein (Shh); test: Sonic hedgehog microarray binding compounds – biochemical, small-molecule microarray, 635/667 nm fluorescence, primary screen (AID 1151); details: 635 nm fluorescence, higher = more signal;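 also: Shh protein binding to compounds spotted on small-molecule microarray slides; score combines spot fluorescence intensity with signal-to-noise across triplicate slides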

Row | SMILES | composite z-score [1] | composite z-score [2] | composite z-score [3] | composite z-score [4] | composite z-score [5] | composite z-score [6] | z-score [7] | composite z-score (Lefty1) | composite z-score [8] | z-score [9] | composite z-score [10] | z-score [11] | z-score [12] | z-score [13] | z-score [14] | composite z-score [15] | composite z-score [16] | composite z-score (Torsin-1A (Homo sapiens) [17]) | composite z-score (Torsin-1A (Homo sapiens) [18]) | composite z-score [19]
1 | CC(C)(C)N1CC=CC23O[C@@H]4C=CCCOC(=O)C4[C@H]2C(=O)N(CCCO)[C@@H]3C1=O (stereo not given in full) | -1.89 | -1.75 | -0.491 | -1.66 | -0.103 | -0.464 | -0.754 | -0.292 | -1.96 | -0.0881 (inactive) | -0.213 | -2.5 (inactive) | -0.93 (inactive) | 0.451 (inactive) | -0.178 (inactive) | -1.33 | -0.23 | -0.253 | -0.663 | 0.398
2 | COCCOC(=O)N1C(=O)[C@@]2(c3cc(C#CCC(C(=O)OC)C(=O)OC)ccc31)[C@H](C(=O)N1CCCCCCC1)[C@H]1C(=O)O[C@H](c3ccccc3)[C@H](c3ccccc3)N1[C@@H]2c1ccc(O)cc1 | 2.63 | 1.16 | 0.598 | 0.59 | 1.07 | 1.5 | -0.909 | 0.972 | 1.13 | 0.414 (inactive) | 0.735 | -4.08 (inactive) | -0.754 (inactive) | -0.882 (inactive) | -0.807 (inactive) | 1.22 | 1.22 | 1.41 | 1.41 | 1.62
3 | COc1ccc([Si](C)(C)[C@@H]2[C@@H](CCO)O[C@]3(C(=O)N(Cc4ccccc4)c4ccc(N5CCCCC5=O)cc43)[C@H]2C)cc1 | 1.47 | 1.17 | 1.61 | 0.734 | 1.13 | 0.634 | -0.167 | 0.788 | 0.184 | 0.0481 (inactive) | 0.271 | -8.08 (active) | -0.119 (inactive) | 8.84 (active) | -0.94 (inactive) | 0.583 | 0.0446 | -0.121 | 0.198 | 1.44
4 | CC1=C2[C@@H](CCc3ccccc3)OB(O)C[C@@H]2[C@@H]2C(=O)C=CC(=O)[C@@H]2C1 | 0.892 | 0.339 | -0.512 | 0.565 | 1.12 | 1 | -1.2 | 0.845 | 0.469 | -3.34 (inactive) | 0.135 | -0.894 (inactive) | 0.0958 (inactive) | 14.1 (active) | 28.4 (active) | 0.537 | -0.0873 | 0.355 | 0.474 | 1.44
5 | [N-]=[N+]=NCc1ccccc1C[C@@]1(C(=O)NCCN2CCOCC2)N=C(c2ccc(OCCCO)cc2)O[C@@H]1c1ccccc1CN=[N+]=[N-] | 2.12 | 1.21 | 0.366 | 0.973 | 1.45 | 0.672 | 1.08 | 0.785 | 0.59 | -1.36 (inactive) | 0.784 | -2.99 (inactive) | 0.497 (inactive) | -0.641 (inactive) | -0.781 (inactive) | 0.697 | 0.196 | -0.0348 | 0.472 | 0.619
